D2 ag-1 = agonists of human D2 dopamine receptor | P14416 | HEK293 T-REx D2 cells, calcium flux agonist mode | activation, % at 2 µM | actives 0.53% (n = 340,000) | AID 485358;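 active = activation over 3 SD above normal in the single-dose calcium agonist read, cut at about 30% in these data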
Target sequence (P14416 whole entry, looked up): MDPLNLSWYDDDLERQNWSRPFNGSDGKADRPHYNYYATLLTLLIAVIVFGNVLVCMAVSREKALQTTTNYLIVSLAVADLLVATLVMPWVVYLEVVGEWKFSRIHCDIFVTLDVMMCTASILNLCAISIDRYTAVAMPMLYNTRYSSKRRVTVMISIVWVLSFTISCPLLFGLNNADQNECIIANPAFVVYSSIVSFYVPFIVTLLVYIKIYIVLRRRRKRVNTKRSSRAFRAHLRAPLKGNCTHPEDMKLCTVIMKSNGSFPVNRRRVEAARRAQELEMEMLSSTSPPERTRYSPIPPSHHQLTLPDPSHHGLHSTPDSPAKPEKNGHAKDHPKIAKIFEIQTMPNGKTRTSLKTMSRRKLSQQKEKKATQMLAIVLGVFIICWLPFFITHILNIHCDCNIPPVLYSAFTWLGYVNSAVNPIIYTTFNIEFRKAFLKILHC
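Tetracycline-induced HEK293 T-REx cells with force-coupled D2 receptor, plated overnight at 30 C, loaded with no-wash calcium dye. After a 10 s baseline, compound was pin-added and calcium flux read kinetically for 180 s; calcium rises flagged agonists.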
D2 ag-2 = agonists of human D2 dopamine receptor (beta-arrestin); DiscoveRx PathHunter D2 beta-arrestin, luminescence, 90 min; 100% = 57 uM dopamine signal; activation, % (concentration not given with the values); actives 0.084% (n = 360,000); AID 624465; in the data active = activation above about 40%; inconclusive = between about 15% and that limit
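Agonist mode: compounds alone added to overnight-plated D2 PathHunter cells for 90 min at 37 C, with 57 uM final dopamine (EC100) defining full response. Beta-arrestin recruitment detected by chemiluminescent reagent, read after 1 h at ambient temperature.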
D2 PAM-1 = D2 dopamine receptor (human) potentiation; potentiation, % at 10 µM; AID 485347; actives 0.34% (n = 340,000); HEK293 T-REx D2, calcium flux, EC20 dopamine potentiation;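 active = potentiation over 3 SD above the plate norm, cut at about 30% in these data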
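Using a no-wash calcium dye in inducible, force-coupled HEK293 Trex cells expressing D2, we tracked fluorescence each second for 180 s after compound, then for 180 s after EC20 dopamine to detect augmented signalling.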
D2 antag = D2 dopamine receptor (human) antagonism | P14416 | HEK293 TREx D2 cells, calcium flux, dopamine EC80 | inhibition, % at 10 µM | actives 2% (n = 340,000) | AID 485344; in the data active = inhibition above about 30%; inactive = below that, where a call was filed
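Tetracycline-induced HEK293 TREx cells expressing D2 receptor forced-coupled to calcium signalling, loaded with no-wash calcium dye. Compounds added and calcium flux read 180 s, then dopamine added at EC80 and read a further 180 s.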
D2 PAM-2 = human D2 receptor positive allosteric modulation. DiscoveRx D2 beta-arrestin cells, luminescence, 90 min; 100% = 57 uM dopamine signal. potentiation, % (test concentration not listed). actives 0.23% (n = 360,000); in the data active = potentiation above about 50%; inconclusive = mostly about 30% to 49%
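PathHunter beta-arrestin assay in DiscoveRx D2 cells. Compounds were added with an EC20 of dopamine (50 nM final) for 90 min at 37 deg C. Luminescence was read 1 h after detection reagent, with 57 uM dopamine as the EC100 control.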
Of the large screens only hits and unclear results are named; the others gave an inactive call. Compounds with a hit are over-represented: about 2.4% of the library has one in this group of screens.

NC(=O)CN1CCN(c2ccccc2F)CC1	none
O=C(Nc1ccccn1)c1ccc2c(c1)S(=O)(=O)c1ccccc1C2=O	none
O=C(CCN1CCCCC1)Nc1cccc(Cl)c1	D2 antag 57
COCCSc1ccccc1C(=O)Nc1ccc(Cl)cc1	D2 antag 57.7
COCC(=O)N1CCN(c2cccc(Cl)c2)CC1	none
CCOc1ccc(C(=O)NCC(=O)OCc2c(C)noc2C)cc1OCC	D2 antag 37.1
N/C(Cc1ccc(Cl)cc1)=N\OC(=O)c1ccccc1	D2 ag-2 inconclusive, D2 PAM-2 68
COCCNC(=O)c1ccccc1NC(=O)c1nsc2ccccc12	none (no result: D2 ag-2, D2 antag, D2 PAM-2)
O=C(C#Cc1ccccc1)Nc1ccc(F)cc1	D2 antag 47
CCC(Nc1ccc(-c2nc(-c3ccco3)no2)cc1[N+](=O)[O-])c1ccccc1 (stereo unspecified)	none (no result: D2 ag-2, D2 antag, D2 PAM-2)
CCOc1ccccc1C(=O)Nc1ccc(S(=O)(=O)Nc2onc(C)c2C)cc1	none (no result: D2 ag-2, D2 antag, D2 PAM-2)
COc1ccc(CCNC(=O)Cn2c(=O)c3cccn3c3ccccc32)cc1OC	none (no result: D2 ag-2, D2 antag, D2 PAM-2)
NNC(=O)CN1C(c2cccc(Cl)c2)=Nc2ccc(Br)cc2C1c1ccccc1 (stereo unspecified)	D2 antag 33.9
COc1ccc(-n2c(=O)c3ccc(C(=O)NCc4ccc(C)cc4)cc3n(CC(=O)Nc3cccc(F)c3)c2=O)cc1	none (no result: D2 ag-2, D2 antag, D2 PAM-2)
COc1ccc(N2CCN(CCCNC(=O)c3cnn(-c4ccc(F)cc4)c3-n3cccc3)CC2)cc1	none (no result: D2 ag-2, D2 antag, D2 PAM-2)
COc1ccc(-c2nc(CCNC(=O)c3c(F)cccc3Cl)cs2)cc1	none (no result: D2 ag-2, D2 antag, D2 PAM-2)
O=C1Cc2ccccc2Sc2cc(OCCCN3CCCCC3)ccc21	none
Cn1c(=O)c(C(=O)COC(=O)c2cc(-c3ccccc3)nc3ccccc23)c(N)n(Cc2ccccc2)c1=O	D2 antag 31 (no result: D2 ag-2, D2 PAM-2)
Cn1c(=O)c2c(-c3ccccc3Cl)n(-c3cc(Cl)ccc3O)cc2n(C)c1=O	none (no result: D2 ag-2, D2 antag, D2 PAM-2)
O=C(O)c1ccc(S(=O)(=O)c2ccc3c(c2)C(=O)N(NC(=O)c2ccc(O)cc2)C3=O)cc1	none
CCCCn1c(SCC(=O)Nc2cc(C)on2)nnc1-c1cccs1	none
COCCn1c(C)cc(C(=O)Cn2nc(C(=O)O)c3ccccc3c2=O)c1C	D2 antag 32
O=C(NC1CCN(Cc2ccccc2)CC1)c1ccccc1OCc1ccccc1Cl	D2 antag 84
COc1ccc(C(=O)O/N=C(\N)Cc2ccc(Cl)cc2)cc1OC	D2 PAM-2 164
Cc1ccc(SCCC(=O)NCc2ccco2)cc1	D2 PAM-1 35.0
Cc1ccc(SC[C@H](c2ccccc2)N2CCN(CCc3ccccc3)CCC2=O)cc1	D2 antag 41
CN(C)CC/C=C1\c2ccccc2COc2ccccc21	D2 antag 51
CCOc1ccc(OCC)c(Nc2cc(C)nc3nc(-c4ccco4)nn23)c1	none (no result: D2 ag-2, D2 antag, D2 PAM-2)
CN1/C(=C/C=N/NC(=O)c2ccc([N+](=O)[O-])cc2)C(C)(C)c2ccccc21	D2 antag 36.7
O=C(Nc1ccccc1C(=O)NC1CCCCC1)c1ccccc1	none
COc1cccc(Cc2nc3ccccc3nc2SCC(=O)N2CCCc3ccccc32)c1	none (no result: D2 ag-2, D2 antag, D2 PAM-2)
COc1ccc(C2=Nc3ccc(Br)cc3C(c3ccccc3)N2CC(=O)NN)cc1 (stereo unspecified)	none (no result: D2 ag-1, D2 antag)
CCn1cc([N+](=O)[O-])c(C(=O)N2N=C3/C(=C/c4cccs4)CCCC3C2c2cccs2)n1 (stereo unspecified)	D2 PAM-1 43
c1ccc2c(c1)CCc1c-2nc2ccccc2c1N1CCOCC1	D2 antag 36.6
CC(C)(C)c1ccc(C2Sc3ccccc3NC3=C2C(=O)c2ccccc23)cc1 (stereo unspecified)	none (no result: D2 ag-2, D2 antag, D2 PAM-2)
CCCCN(C)CCNC(=O)c1nn(-c2ccc(OC)cc2)c(=O)c2c1c1ccccc1n2C	D2 antag 34
COc1ccc(-c2cc(C(=O)Nc3c(C)nn(Cc4ccc(F)cc4)c3C)no2)cc1OC	none (no result: D2 ag-2, D2 antag, D2 PAM-2)
O=C(NCCOc1ccccc1)c1ccc2c(c1)S(=O)(=O)c1cc(Cl)ccc1C2=O	D2 PAM-2 73 (no result: D2 ag-1, D2 PAM-1, D2 antag)
COc1ccc(-c2sc3ccc(OC)cc3c2-c2ccc(OC)c(F)c2)cc1	none
Cc1c(Cl)cccc1NC(=O)CC1NCCNC1=O (stereo unspecified)	D2 antag 33.6
CCN(C(=O)c1cnc(N2CCOCC2)c2ccccc12)c1cc(C)ccc1C	none (no result: D2 ag-2, D2 antag, D2 PAM-2)
COc1cc(OC)c(NS(=O)(=O)c2c(C(=O)N3CCCCCC3)c(C)n(C)c2C)cc1Cl	none (no result: D2 ag-2, D2 antag, D2 PAM-2)

Assay outcomes (PubChem)
